Source: PubChem
TDP1 block – TDP1 (human) enzyme inhibition | Q9NUW8 | recombinant TDP1, AlphaScreen DNA substrate cleavage | Potency, µM (titrated, usually from 130 µM), without a hit: top-dose activity change, negative = inhibition, hits mostly inhibitors | hit rate 0.28% among 350,000; further: nearly all actives have a fitted effect of over 40% in size
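Compounds were preincubated with Tdp1 (1 nM final) for 15 min at room temperature before substrate (15 nM final) started a 5 min reaction; beads (10 ug/ml final) were then added for 10 min before AlphaScreen detection.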
TDP1 cell noCPT – qHTS for Inhibitors of human tyrosyl-DNA phosphodiesterase 1 (TDP1): qHTS in cells in absence of CPT; DT40 Tdp1-/- hTDP1 cells, no CPT, ATP luminescence, 48 h; hit rate 15% among 420,000; Potency, µM (series often up to 46.2 µM), inactives show at the highest dose activity change, negative = growth inhibition, hits mostly inhibitors; further: nearly all actives have a fitted effect of over 55% in size
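No-CPT arm: Tdp1-/-;hTDP1 DT40 cells (400/well) plus compounds, incubated ≥48 hr at 37 °C. Readout CellTiter-Glo luminescence.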
KAT2A inh – inhibitors of human GCN5L2 histone acetyltransferase | Q92830 | GCN5L2 HAT assay, ThioGlo1 CoA-SH fluorescence | Potency, µM (titrated, usually from 58.9 µM), for the others: at the top dose activity change, negative = inhibition, most hits filed as inhibitors | hit rate 0.21% among 390,000 | AID 504327
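qHTS, 1536-well. 20nM enzyme, pH 7.5 HEPES/EDTA/Tween-20 buffer; 15 min compound preinc., RT. Start: 75uM H3(1-25), 70uM AcCoA, 50uM ThioGlo1. Read Ex340/Em540 at t=0 (autofluorescence flag) and t=20 min.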
VDR inh – vitamin D3 receptor (human) inhibition. P11473. VDR-SRC2-3 peptide fluorescence polarization, 2 h. Potency, µM, without a hit: max response, negative = inhibition, hits mostly inhibitors. hit rate 0.93% among 400,000. AID 504847
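FP read-out; VDR + SRC2-3 coactivator peptide; 23 nl compound by pintool; 2 h RT incubation; reagents held at 4 deg C, protected from light.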
PLK1 PBD block – inhibitors of human PLK1 polo-box domain binding; hit rate 2.8% among 360,000; Plk1 PBD binding of FITC phosphopeptide, fluorescence polarization; P53350; Potency, µM, without a hit: max response, negative = inhibition, hits mostly inhibitors; further: series mostly up to about 57 µM; nearly all actives have a fitted effect of over 65% in size
DT40 TDP1 CPT – growth inhibition of DT40 Tdp1-/-;hTDP1 cells with camptothecin (screen for TDP1 inhibitors) | chicken DT40 Tdp1-/-;hTDP1 cells + 20 nM CPT, ATP luminescence, 48 h | Potency, µM (series often up to 46.2 µM), inactives show at the top dose activity change, negative = growth inhibition, hits mostly inhibitors | hit rate 12% among 420,000 | AID 686979; further: nearly all actives have a fitted effect of over 55% in size
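Cell growth measured by CellTiter-Glo luminescence after a minimum 48 h, 37 C compound exposure with 20 nM CPT in Tdp1-knockout DT40 cells stably expressing hTDP1, seeded 400/well; qHTS titration format.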
* = called active by the depositor; ? = inconclusive; . = no result given; ! = a repeat was not active. Shown are actives, neighbours in structure and some others; about 18% of the full set was active somewhere. The call rests on the fitted dose curve; in most records, active means well fitted curve in the direction sought with a large enough effect; inconclusive means small, poorly fitted or top-dose-only effect, or another doubt; inactive means no such curve, though single readings can be large; an effect the other way counts as inactive or inconclusive. On the % scale 0 is the no-effect control and ±100 the full control effect; potency means the concentration at half of the fitted maximal effect.

SMILES	TDP1 block	TDP1 cell noCPT	KAT2A inh	VDR inh	PLK1 PBD block	DT40 TDP1 CPT
CN(CCOCCOc1ccc(Cl)cc1Br)Cc1ccccc1	3%	?	0%	2%	-1%	-23%
COC(=O)c1nc(N2CCN(S(=O)(=O)c3ccc(C)cc3)CC2)c2ccccc2n1	2%	18µM*	.	-21%	.	?
CC(C)(C)NC(=O)COC(=O)c1ccccc1Nc1ccc(SC(F)F)cc1	4%	16µM*	-14%	-4%	2%	?
Cc1cc(=O)[nH]c(-n2nc(C)cc2C)n1	3%	23µM*	-11%	-7%	-7%	23µM*
CCO/C=C1\C(=O)N(c2ccccc2)C(=O)c2ccccc21	-5%	-19%	-3%	-15%	-19%	-13%
COCCNC(=O)Cn1cc(C(=S)N2CCOCC2)c2ccccc21	0%	-6%	9%	-9%	30µM*	3%
O=C1C=C(C2OC(CO)C(O)C2O)C(=O)N1 (stereo not drawn)	.	6.5µM*	.	40µM*	?	4.6µM*
COc1ccc(-c2nc(CCNC(=O)c3cccs3)cs2)cc1	1%	21µM*	-10%	-6%	-3%	16µM*
Cc1ccccc1CSc1ccc(-c2cccs2)nn1	?	?	-12%	-3%	.	?
CC1=NN(Cc2ccccc2)C(=O)C1C(c1ccccc1)C(C#N)C#N (stereo not drawn)	5%	26µM*	-3%	?	24µM*	21µM*
COc1cccc(CN(C)C(=O)c2csc3c2CCCC3)c1OC	3%	-23%	-8%	5%	-8%	-8%
CCOC(=O)c1c(C)[nH]c(C(=O)COC(=O)[C@H](C)NC(=O)c2ccccc2Cl)c1C	5%	-28%	-7%	-8%	-3%	-8%
COc1cc2ccc(=O)oc2cc1O	-1%	-6%	32µM*!	6%	5%	?
C/C(=N\NC(=O)C(C)Sc1ccccc1)c1ccc([N+](=O)[O-])cc1 (stereo not drawn)	.	4.1µM*	-1%	-9%	-10%	?
Fc1cccc(Cc2c(-c3cccc(Cl)c3)nc3c4ccccc4ccn23)c1	.	18µM*	.	.	0%	23µM*
O=C(CCSc1ccc(Cl)cc1)N1CCN(c2ccc(O)cc2)CC1	.	-95%	-4%	-8%	-16%	-87%
CCCn1c(SCC(=O)N2CCN(C(C)=O)CC2)nc2sc3c(c2c1=O)CCC3	8%	-18%	-25%	-15%	0%	-16%
COc1ccc2[nH]c(=O)c(CN(c3ccccc3OC)S(=O)(=O)c3ccccc3)cc2c1	.	15µM*	-3%	2%	1%	16µM*
COc1ccc(CCNc2nc(-c3ccc(NC(C)=O)cc3)cs2)cc1OC	8%	?	-14%	-6%	-15%	?
COc1ccc(OC)c(CCNC(=O)Cn2nc(C)c3c(C)n(-c4ccc(C)cc4)nc3c2=O)c1	.	15µM*	-14%	-10%	-19%	-16%
C=CCn1c(=S)[nH]c2scc(-c3cccs3)c2c1=O	11%	2%	-9%	-7%	-11%	-6%
COc1cc(C)ccc1S(=O)(=O)NC(=O)C1(C)CCN1C(=O)C1(c2ccc(Cl)cc2)CCC1 (stereo not drawn)	.	3%	.	.	-2%	-4%
Cc1coc2c1C(=O)C(=O)c1c-2ccc2c1CCCC2(C)C	21%	1.3µM*	28µM*	28µM*	?	0.82µM*
O=C(COc1ccc([N+](=O)[O-])cc1)N1CCC(c2nc3ccccc3s2)CC1	5%	9.2µM*	-9%	13%	.	7.3µM*
CC(C)(C)c1ccc(/C=C2\SC(=O)N(CCNC(=O)c3cccc(S(=O)(=O)N4CCOCC4)c3)C2=O)cc1	3%	23µM*	-1%	-10%	2%	8.2µM*
SMILES	TDP1 block	TDP1 cell noCPT	KAT2A inh	VDR inh	PLK1 PBD block	DT40 TDP1 CPT
COc1cccc(C(=O)c2c[nH]c(C(=O)NCCCN3CCOCC3)c2)c1	0%	-4%	13%	?	-2%	-3%
Cc1cccc(C)c1NC(=O)C(c1ccccc1)N1CCN(C/C=C/c2ccccc2)CC1 (stereo not drawn)	.	?	.	.	-6%	18µM*
CCc1nc2c(OCc3ccc(Cl)cc3Cl)cccn2c1N(C)C(=O)CC(C)C	.	6.5µM*	.	.	-8%	?
COC(=O)c1ccc(-n2c(/C=C/c3cc(OC)c(OC)c(OC)c3)nc3cc(Cl)ccc3c2=O)cc1	5%	15µM*	0%	11%	.	18µM*
Cc1cc(Nc2ccccc2O)nc(C)n1	2%	3%	-4%	-6%	.	0%
COc1cccc(-c2sc3ccc(OC)cc3c2-c2cnc(N3CCOCC3)nc2)c1	.	-24%	.	.	-7%	-9%
CCC(C)c1ccccc1NC(=O)C(C)OC(=O)CN1C(=O)NC(C)(C)C1=O (stereo not drawn)	0%	-2%	-4%	-3%	-3%	5%
CCCN1CCN(C(=O)c2oc3ccccc3c2NC(=O)COc2ccc(OC)cc2)CC1	4%	?	-16%	20µM*	-6%	?
CCOC(=O)Cn1ncc2c3ccccc3n(CC(=O)OCC)c2c1=O	.	-5%	-7%	6%	-12%	-26%
CC(C)CNc1ncnc2c1ncn2[C@H]1CN(C2CCCC2)C[C@@H](CO)O1	.	?	.	.	-13%	-23%
O=C(O)[C@H]1C(=CCO)O[C@H]2CC(=O)N12	4%	.	-18%	0%	.	.
COc1ccc(N2CCN(C(=O)C3CCN(C(=O)c4cccc(Cl)c4)CC3)CC2)cc1	1%	?	0%	-10%	-7%	?
